# High-throughput results as filed in PubChem.
# Most compounds without a hit are left out; they make up all but 12% or so of the library.
# JMJD2A Tudor: inhibitors of human JMJD2A Tudor domain | 390,000 compounds, 4.4% hits | AlphaScreen JMJD2A-Tudor / H3K4me3 peptide binding | O75164 | AID 504339 | Potency, µM (highest dose often 114 µM), for inactives: at the highest dose activity change, negative = inhibition, hits mostly inhibitors; further: on the % scale 0 is the no-effect control and ±100 the full control effect; nearly all actives have a fitted effect of over 50% in size
# Sfp inh: inhibitors of Bacillus subtilis Sfp phosphopantetheinyl transferase. Potency, µM, inactives show largest response in the series, negative = inhibition, usual class: inhibitors. Q9F4F7. Biochemical Sfp PPTase activity, qHTS. 310,000 compounds, 3.5% hits;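 further: the enzyme is Sfp with the accession as filed and its product quenches rhodamine fluorescence; 0% = enzyme reaction without inhibitor and -100% = no enzyme wells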
#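 Reaction rates are the 30-min fluorescence difference (ex 525, em 598 nm) in wells containing 15 nM Sfp, 5 uM rhodamine-CoA and 12.5 uM BHQ-2-YbbR at pH 7.6 with 10 mM MgCl2.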
# BAZ2B inh: inhibitors of human BAZ2B bromodomain. Potency, µM (series often up to 114 µM), for inactives: at the highest dose activity change, negative = inhibition, usual class: inhibitors. 360,000 compounds, 4.4% hits. AlphaScreen BAZ2B-H3K14Ac peptide displacement; further: on the % scale 0 is the no-effect control and ±100 the full control effect; nearly all actives have a fitted effect of over 60% in size
#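 AlphaScreen luminescence quantifies BAZ2B engagement of H3K14Ac peptide; the protein and biotinylated peptide are both at 50 nM final, buffer PBS pH 7.4 with 0.01% Tween-20, all steps at room temperature.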
# G9a block: blocks human histone lysine methyltransferase G9a; Q96KQ7; Potency, µM (series often up to 102 µM), without a hit: at the highest dose activity, negative = inhibition, actives largely listed as inhibitors; G9a H3K9 monomethylation, AlphaScreen, 2 h; 350,000 compounds, 8.8% hits; further: on the % scale 0 is the no-effect control and ±100 the full control effect; nearly all actives have a fitted effect of over 75% in size
# Target sequence (Q96KQ7 913-1193 limits assumed): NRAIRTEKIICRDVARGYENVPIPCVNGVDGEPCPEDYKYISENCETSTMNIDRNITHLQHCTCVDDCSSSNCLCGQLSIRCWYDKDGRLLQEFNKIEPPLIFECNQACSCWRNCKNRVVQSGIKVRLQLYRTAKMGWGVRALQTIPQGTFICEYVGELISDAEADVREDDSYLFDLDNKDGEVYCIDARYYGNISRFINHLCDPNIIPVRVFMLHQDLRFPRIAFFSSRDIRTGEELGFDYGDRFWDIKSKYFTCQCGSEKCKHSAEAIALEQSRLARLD
#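 Readings reflect AlphaScreen signal from monomethyl-H3K9 antibody detection. HMT at 20 nM; substrate b-H3K9 500 nM; cofactor SAM 20 uM; 2 h RT reaction; compounds tested as titrations in qHTS with 15 min preincubation.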
# PLK1 PBD block: blocks phosphopeptide binding to human PLK1 polo-box domain; P53350; Plk1 PBD binding of FITC phosphopeptide, fluorescence polarization; Potency, µM, for inactives: max response, negative = inhibition, hits mostly inhibitors; 360,000 compounds, 2.8% hits; AID 720504; further: series mostly up to about 57 µM; on the % scale 0 is the no-effect control and ±100 the full control effect; nearly all actives have a fitted effect of over 65% in size
# HP1b binding inh: HP1-beta chromodomain-methylated histone interaction inhibition. P83916. AlphaScreen HP1-beta / biotin-H3K9me3 peptide binding. Potency, µM (doses to about 114 µM), for the others: top-dose activity change, negative = inhibition, hits mostly inhibitors. 390,000 compounds, 0.56% hits. AID 540317; further: nearly all actives have a fitted effect of over 70% in size
# Target sequence (P83916 whole entry, looked up): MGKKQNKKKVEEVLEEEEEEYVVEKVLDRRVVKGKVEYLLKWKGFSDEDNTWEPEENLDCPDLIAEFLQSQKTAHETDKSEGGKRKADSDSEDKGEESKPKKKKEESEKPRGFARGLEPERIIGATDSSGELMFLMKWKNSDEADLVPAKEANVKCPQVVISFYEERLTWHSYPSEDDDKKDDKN
#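 AlphaScreen: HP1-beta (50 nM) preformed 30 min with biotin-H3(1-18)K9me3 peptide (50 nM) in PBS pH 7.4, 0.01% Tween-20. Compound added for 30 min at RT, then streptavidin donor/nickel chelate acceptor beads (10 ug/mL) for 30 min.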
# Numbers without * were called inactive; ? = inconclusive; . = no result shown; [ ] = another dose, or the depositor's remark. The call rests on the fitted dose curve; in most records, active means well fitted curve in the direction sought with a large enough effect; inconclusive means small, poorly fitted or top-dose-only effect, or another doubt; inactive means no such curve, though single readings can be large; an effect the other way counts as inactive or inconclusive. Potency means the concentration at half of the fitted maximal effect.
SMILES,JMJD2A Tudor,Sfp inh,BAZ2B inh,G9a block,PLK1 PBD block,HP1b binding inh
CC(=O)Nc1ccc(CN(C)c2c(C)nc3ccc(C(=O)Nc4ccc(Cl)c(Cl)c4)cn23)cc1,.,.,.,.,-10%,.
O=C1c2cccc(NCCCNCCO)c2C(=O)c2cccc(NCCCNCCO)c21,50µM*,.,.,.,2%,?
COc1ccccc1N1CCN(CCCCCCOc2ccc(F)cc2)CC1,-34%,-4%,-37%,50µM*,-19%,1%
CC(C)(C)c1ccc(/C=N/Nc2nncn2N)cc1,-10%,-26%,-8%,40µM*,3%,27%
C#CCOCCOCCOCCNc1nc(N2CCN(C(=O)Cn3cc(CC(C)O)nn3)CC2)nc(N2CCN(C(=O)[C@H]([C@@H](C)CC)n3cc(CCCN=C(N)N)nn3)CC2)n1 (some centres undefined),-8%,12%,?,50µM*,0%,31%
Nc1ccc(N2CCOCC2)c(S(=O)(=O)Nc2cc(Cl)ccc2Cl)c1,?,9%,-35%,35µM*,-14%,2%
CCOc1ccc(CN2CCNC(=O)C2CC(=O)NC2CCCCCC2)cc1 (centres undefined),-21%,-4%,-26%,40µM*,-6%,27%
Cc1c(C)n(C(=O)CN2CCN(c3ccccc3)CC2)c2ccccc12,?,?,?,50µM*,-5%,-19%
Cc1c(Cc2ccccc2)sc(N)c1C(N)=O,.,40µM*,-29%,2µM*,.,.
CN1CCN(C2=NC(=O)/C(=C/c3ccccc3OS(=O)(=O)c3ccccc3)S2)CC1,-13%,20µM*,-14%,45µM*,?,-1%
O=C(CN1C(=O)NC2(CCCC2)C1=O)Nc1nc2ccccc2[nH]1,-18%,.,?,-4%[0.501 µM],-1%,22%
COCCn1c(=O)c(-c2cccc(C#N)c2)nc2cnc(Oc3ccc(OC)cc3)nc21,.,-18%,.,0%[0.501 µM],.,.
O=C(CSc1nccn1C1CCCC1)Nc1cccc(F)c1,-29%,.,79µM*,-16%[59 µM],.,9%
CCc1ccc(OC(C)c2nnc(SCC(=O)Nc3ncccc3C)n2C)cc1 (centres undefined),?,3%,-26%,11µM*,-18%,19%
CCC(CCC(C)C1CCC2C3CCC4CC(O)CC[C@@]4(C)C3CC[C@@]12C)C(C)C (some centres undefined),.,20%,.,.,.,.
Cc1ccc2c(CN3CCN(c4ccccc4F)CC3)cc(=O)oc2c1,.,.,.,.,-2%,.
O=Cc1cc(N=Nc2ccccc2Cl)ccc1O,25µM*,-14%,10µM*,10µM*,?,?
CCn1cc(C(=O)NCc2ccc(OC)cc2)c(=O)c2ccc(C)nc21,-20%,-9%,7%,5%[0.501 µM],-6%,14%
CN(c1ccccc1)S(=O)(=O)c1cccc(NC(=O)CN2CCc3ccccc3C2)c1,-14%,-1%,.,-24%,5%,26%
C=CCn1c(SCC(=O)NCC2CCCO2)nc2scc(-c3ccccc3)c2c1=O (centres undefined),-7%,11%,-11%,13%,4%,42%
COc1cccc(C2C(C(=O)c3ccco3)=C(O)C(=O)N2CCN(C)C)c1OC (centres undefined),-17%,7%,5%,?,-2%,10%
CC(=O)Nc1ccc(S(=O)(=O)Nc2ccc(C)c([N+](=O)[O-])c2)cc1,-12%,-5%,.,?,-3%,25%
CCOC(=O)C1=C(C)NC2=C(C(=O)c3ccccc32)C1c1ccc([N+](=O)[O-])o1 (centres undefined),22µM*,35µM*,11µM*,.,-22%,50µM*
COc1ccccc1C(=O)Nc1ccccc1C(=O)OCc1cc(=O)n2c(C)csc2n1,3%,.,-3%,37%[59 µM],.,43%
CCn1c2ccccc2c2cc(/C=C(/C#N)C(N)=S)ccc21,20µM*,.,.,.,-2%,?
SMILES,JMJD2A Tudor,Sfp inh,BAZ2B inh,G9a block,PLK1 PBD block,HP1b binding inh
Cc1c(Cl)c([N+](=O)[O-])nn1CCCC(=O)Nc1sc2c(c1C#N)CCC2,?,?,-39%,?,30µM*,?
NC(=O)c1ccc(NC(=O)COC(=O)c2cc([N+](=O)[O-])ccc2N2CCOCC2)cc1,-14%,.,-8%,13µM*,-10%,7%
O=C1CC(c2ccco2)CC(O)=C1C=Nc1cc(Cl)ccc1Cl (centres undefined),?,50µM*,50µM*,7.1µM*,-7%,-6%
Cc1nnsc1C(=O)N/N=C/c1ccc2ccccc2c1O,?,6%,1.4µM*,40µM*,58%,13%
COc1ccccc1OCC#CCn1ccnc1,5.6µM*,-18%,18µM*,3.2µM*,-28%,?
COc1cc(CNC(=O)C2CC2)ccc1OCc1ccccc1,-18%,10%,-15%,25%,-6%,14%
CC(C)COc1ccc(C(=O)Nc2scc(-c3ccc(Br)cc3)c2C(=O)OC(C)C)cc1,6%,.,2%,8%[59 µM],.,35%
Nc1nc(Cl)nc2c1ncn2[C@@H]1O[C@H](COP(=O)(O)OP(=O)(O)OP(=O)(O)O)[C@@H](O)[C@H]1O,.,.,.,27µM*,.,.
CSc1ccccc1C(=O)Nc1cccc([N+](=O)[O-])c1C,-6%,2%,-6%,-49%,-2%,27%
COc1cccc(C(=O)Nc2ccccc2-c2nc3ccccc3s2)c1,38%,.,0%,25%[59 µM],.,125%
CC(=O)N1CCc2c(sc3c2c(=O)n(CCc2ccccc2)c(=O)n3Cc2ccccc2C)C1,?,.,-35%,?,.,-7%
COc1ccc(/C=C/C(=O)NC(=S)Nc2ccc(S(=O)(=O)Nc3ccc(OC)nn3)cc2)cc1,-21%,2%,-24%,?,-25%,-17%
Cn1c(=O)c2sccc2n2c(CCCC(=O)Nc3ccc(F)c(F)c3)nnc12,-11%,.,6%,5%[59 µM],.,39%
CC(C)CN1C(=O)CC(Sc2ccccc2C(=O)O)C1=O (centres undefined),-25%,-5%,-11%,1.1µM*,-7%,46%
CC(Oc1cccc(Cl)c1)C(=O)NCc1ccc(S(N)(=O)=O)cc1 (centres undefined),?,1%,5%,.,19µM*,11%
CC1(C)CC(=O)c2sc(NS(=O)(=O)c3ccc(Cl)cc3)nc2C1,-6%,10%,?,35µM*,-10%,14%
CN1CCN(C(=O)C2CCCCC2)CC1,.,4%,.,-38%[12.7 µM],.,.
C=CCn1c(CCC(O)COCCCCC)n[nH]c1=S (centres undefined),20µM*,?,-20%,28µM*,-11%,-14%
Cc1noc(NS(=O)(=O)c2ccc(N/C=C\C(=O)c3cccc4ccccc34)cc2)c1C,?,79µM*,50µM*,?,24µM*,?
CC1(C)Cc2c(C#N)c(NCc3ccco3)nc(-c3ccco3)c2CO1,-14%,3.5µM*,-10%,?,-22%,45%
CCCCOC(=O)c1ccc(NC(=S)NC(=O)c2c(Br)c(C)nn2C)cc1,-24%,4.5µM*,20%,-4%[59 µM],-19%,-13%
